The source of these data is the supplement of paper PMC4840960.

In assay [1] the test system is E18 rat cortical neuron-glia co-culture. Kind of assay: fiber score / MBP score (myelination specific beyond OL differentiation) (ratio); higher = more myelination-specific MBP alignment. The settings on record: treatment time: 8 days (DIV5-DIV13). Summed up:
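The measure is the ratio of fiber score to MBP score, where fiber score is continuous MBP fiber length per Olig2+ nucleus and MBP score is thresholded MBP area × intensity per Olig2+ nucleus. Primary E18 rat cortical co-cultures received library compounds at 1 or 5 µM in myelination medium from DIV5 to DIV13, then were fixed in 4 % paraformaldehyde and stained for MBP, Olig2 and DAPI before analysis of four 10X fields per well in duplicate wells.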

The test system is the same in assay [2]. Kind of assay: myelination (MBP fiber length per Olig2+ nucleus), % of 1 µM DAPT response (DMSO = 0) (% of DAPT); higher = more myelination, active = 50 or more. The settings on record: treatment time: 8 days (DIV5-DIV13). Summed up: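 The myelination value was the continuous straight MBP fiber length per Olig2+ nucleus, scaled between 0.1 % DMSO (0) and a 1 µM positive control (100). It was measured in primary E18 rat cortical co-cultures treated with library compounds at 1 or 5 µM in myelination medium from DIV5 through DIV13. Cells were fixed in 4 % paraformaldehyde and stained for MBP, Olig2 and DAPI, and four 10X fields per well were imaged in duplicate wells.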

± gives the standard deviation of the averaged measurements.

Consider `Nc1ccn([C@H]2CC[C@@H](CO)O2)c(=O)n1` [Zalcitabine], for which the “fiber score / MBP score” value in assay [1] (1 µM) came to 0.888; in assay [1] (5 µM), 0.902. The myelination in assay [2] (1 µM) was 3.9 (inactive); in assay [2] (5 µM), -7.3 (inactive).
Taken in the same sequence, the figures for `CC(C)(C(=O)O)c1ccc(C(O)CCCN2CCC(C(O)(c3ccccc3)c3ccccc3)CC2)cc1` (stereo unspecified) [Fexofenadine] were 0.774, 0.82, 0.24 (inactive) and 0.141 (inactive).
For `CN1C(C(=O)Nc2ccccn2)=C(O)c2ccccc2S1(=O)=O` [Piroxicam] the same measures were 0.787, 1.04, -10.9 (inactive) and -8.56 (inactive).
In the case of `O=C(CCCN1CCC(O)(c2ccc(Cl)cc2)CC1)c1ccc(F)cc1` [Haloperidol], the “fiber score / MBP score” value was determined as 0.526 in assay [1] (1 µM) and 0.498 in assay [1] (5 µM). Also, the figures for the myelination in assay [2] (1 µM) and in assay [2] (5 µM) were -18 (inactive) and -13.9 (inactive), respectively.
Taken in the same sequence, the figures for `CCn1cc(C(=O)O)c(=O)c2cc(F)c(N3CCNCC3)cc21` [Norfloxacin] were 0.701, 0.729, -19.9 (inactive) and -11.1 (inactive).
For `CC(C)NCC(O)COc1cccc2ccccc12` (stereo unspecified) [Propranolol] the same measures were 1.55, 0.95, 9.85 (inactive) and 1.55 (inactive).
Take `CNCC[C@H](Oc1cccc2ccccc12)c1cccs1` [Duloxetine]: the results for the “fiber score / MBP score” value in assay [1] (1 µM) and in assay [1] (5 µM) were 0.73 ± 0.064 and 0.881 ± 0.45, respectively. Moreover, the figures for the myelination in assay [2] (1 µM) and in assay [2] (5 µM) were -25.8 (inactive) and -33.2 (inactive), respectively.
Take `CNCC[C@@H](Oc1ccccc1C)c1ccccc1` [Atomoxetine]: the entries for the “fiber score / MBP score” value in assay [1] (1 µM) and in assay [1] (5 µM) were 0.774 and 0.721, respectively. Besides, the myelination is -18.6 (inactive) in assay [2] (1 µM) and -17.2 (inactive) in assay [2] (5 µM).
Taken in the same sequence, the figures for `COc1ccc(-c2cc(=O)c3c(OC)c(OC)c(OC)c(OC)c3o2)cc1OC` [Nobiletin] were 1.28, 1.16, -36.3 (inactive) and -46.5 (inactive).
